PubChem BioAssay (Tox21)
Calls of active or inactive are those of the source. Calls come from the whole dose curve; as a rule, active = well fitted cell-killing curve with a large enough effect in the repeat runs; inconclusive = weak or mixed curves, or effect the other way; inactive = flat fitted curve, though single readings scatter.

experiment: qHTS assay to identify small molecule HDAC inhibitors - cell viability counter screen (AID 1259365); settings: HCT-116 viability, CellTiter-Glo ATP luminescence, 2 h; series mostly up to 92.4 µM; activity change, negative = cytotoxicity: at the top concentration; note: nearly all actives have a fitted effect of over 50% in size
Excerpt: U.S. Tox21 Program National Center for Advancing Translational Sciences [NCATS] NIH Chemical Genomics Center [NCGC] U.S. Environmental Protection Agency [EPA] National Institutes of Environmental Health Sciences [NIEHS] National Toxicology Program [NTP] U.S. Food and Drug Administration [FDA] Tox21 Assay Overview: Histone deacetylases (HDACs) are a group of epigenetic enzymes that regulate gene expression by histone deacetylation. HDACs are capable of introducing epigenetic modifications and such aberrations contribute to the onset and progression of several human diseases, thus making HDACs a popular therapeutic target. For identifying endogenous class I/II HDAC inhibitors a homogenous, luminogenic HDAC I/II cell based assay was used to measure the relative activity of class I and II HDACs from cells. Wild type HCT-116 cells were used to screen Tox21 compound libraries for identifying class I/II HDAC inhibitors.
Tox21 Assay Protocol Summary: HCT-116 cells were dispensed at 1,500 per well in 5uL of culture medium into white solid bottom 1536-well plates (Greiner Bio-One, Monroe, NC) using a Multidrop Combi (Thermo Scientific, Waltham, MA) dispenser. The assay plates were incubated at 37 C and 5% CO2 for an overnight, and then 23nL of compounds dissolved in DMSO and positive control were transferred using a Pintool station (Wako, San Diego, CA). The assay plates were incubated at 37C and 5% CO2 for 2hr. After compound treatment, 4uL of CellTiter-Glo reagent (Promega Corporation, Madison, WI) was added to each well of the assay plates using Flying Reagent Dispenser (FRD, Aurora Discovery, San Diego, CA) and incubated the assay plates at room temperature for 30min. The luminescence signal was quantified using a ViewLux plate reader (Perkin Elmer, Shelton, CT).
% is set by controls: 0 for no effect and ±100 for the full control effect; potency is the fitted concentration of half-maximal effect.

Structure (SMILES)	activity change, negative = cytotoxicity	Potency
CCCCCCCCCCCCN1CCCCCC1=O	0.2% (inactive)	–
CCN(CC)CCNc1ccc(CNC=O)c2sc3ccc(OC)cc3c(=O)c12	4.63% (inactive)	–
CCO[C@H](Cc1ccc(OCCc2ccc(OS(C)(=O)=O)cc2)cc1)C(=O)O	1.56% [at 42.5 µM] (inactive)	–
N=c1ccn2c(n1)O[C@H]1[C@H](O)[C@@H](CO)O[C@H]12	-1.42% (inactive)	–
COc1cc2nc(N(C)CCCNC(=O)C3CCCO3)nc(N)c2cc1OC (stereo not given)	-0.39% [at 42.5 µM] (inactive)	–
CC(C)(CO)[N+](=O)[O-]	2.22% (inactive)	–
COS(=O)(=O)C(F)(F)F	-1.24% (inactive)	–
COc1ccc(-c2nc3ccc(C4=NNC(=O)CC4C)cc3[nH]2)cc1 (stereo not given)	2.36% [at 42.5 µM] (inactive)	–
CN(C)CCN(Cc1ccsc1)c1ccccn1	0.34% [at 42.5 µM] (inactive)	–
C[C@@H](c1ncncc1F)C(O)(Cn1cncn1)c1ccc(F)cc1F (stereo not given in full)	6.66% [at 42.5 µM] (inactive)	–
O=P(O)(OCc1ccccc1)OCc1ccccc1	7.72% (inactive)	–
CC(C)Nc1ccc(NC(C)C)c2c1C(=O)c1ccccc1C2=O	–	12.7 µM (active)
CC(=O)c1cccc([N+](=O)[O-])c1	1.77% (inactive)	–
CCC(C)(C)CC	-0.287% (inactive)	–
C/C(=C(\CCOP(=O)(O)O)SC(=O)c1ccccc1)N(C=O)Cc1cnc(C)nc1N	6.82% [at 8.39 µM] (inactive)	–
O[C@@H](COc1cccc2ncccc12)CN1CCN(C2c3ccccc3[C@@H]3[C@H](c4ccccc42)C3(F)F)CC1 (stereo not given in full)	-1.35% [at 42.5 µM] (inactive)	–
Cc1[nH]c(C)c(Cl)c(=O)c1Cl	8.49% [at 19 µM] (inactive)	–
CCCCCCOC(=O)NC(=N)c1ccc(NCc2nc3cc(C(=O)N(CCC(=O)OCC)c4ccccn4)ccc3n2C)cc1	4.39% [at 42.5 µM] (inactive)	–
CCN(CC)CCOC(=O)C(Cc1cccc2ccccc12)CC1CCCO1 (stereo not given)	-8.01% [at 42.5 µM] (inactive)	–
CN1CCC(N(Cc2cccs2)c2ccccc2)CC1	-4.75% [at 42.5 µM] (inactive)	–

Structure (SMILES)	activity change, negative = cytotoxicity	Potency
CC1=CCCC(C)(C)C12CCC(C)O2 (stereo not given)	-0.598% (inactive)	–
COc1ccc(C)cc1[N+](=O)[O-]	-0.654% (inactive)	–
CN(C)c1ccc(C(c2ccccc2)c2ccc(N(C)C)cc2)cc1	0.31% (inactive)	–
COc1cc(Cl)ccc1Oc1ccc(Cl)cc1Cl	-2.88% (inactive)	–
CC[N+](C)(CC)CCOC(=O)C(O)(c1ccccc1)C1CCCCC1 (stereo not given)	-1.14% [at 42.5 µM] (inactive)	–
C=CC(=O)OCCOc1ccccc1	5.23% (inactive)	–
CCCCCCCN	-3.47% (inactive)	–
COc1cc2nc(N3CCN(C(=O)C4COc5ccccc5O4)CC3)nc(N)c2cc1OC (stereo not given)	0.992% [at 42.5 µM] (inactive)	–
c1ccc(C(O[C@H]2CCCN(CCc3ccc4c(c3)OCO4)C2)c2ccccc2)cc1	-8.47% [at 42.5 µM] (inactive)	–
CC(C)(C)Cl	-5.04% (inactive)	–
C=CC(=O)OCCOCCOC(=O)C=C	21.5% (inactive)	–
CCCC(=O)Nc1ccc(O)c(C(C)=O)c1	2.99% [at 42.5 µM] (inactive)	–
O=C(O)CNCC(=O)O	-5.53% [at 8.39 µM] (inactive)	–
CCCCCCCCO[C@@H]1O[C@H](CO)[C@@H](O)[C@H](O)[C@H]1O	-0.0565% (inactive)	–
O=C1c2ccccc2S(=O)(=O)N1CCCCN1CCN(c2ncccn2)CC1	-4.81% [at 42.5 µM] (inactive)	–
CCN(CC)CCOC(=O)C(c1ccccc1)C1CCCCC1 (stereo not given)	-9.67% [at 42.5 µM] (inactive)	–
CCc1c(C(=O)NN2CCCCC2)nn(-c2ccc(Cl)cc2Cl)c1-c1ccc(Br)cc1	13% (inactive)	–
CCN(CC)c1ccc(C(=C2C=CC(=[N+](CC)CC)C=C2)c2cc(S(=O)(=O)O)ccc2S(=O)(=O)[O-])cc1	–	11.9 µM (active)
CCc1cc(C2=C(C(=O)O)N(c3ccccc3C(F)(F)F)S(=O)(=O)c3ccccc32)cc2c1OCO2	1.3% (inactive)	–
CC1CCC(=O)C1=O (stereo not given)	0.691% (inactive)	–
